Spn PMK inh: S. pneumoniae PMK inhibitors, primary screen, biochemical, mevalonate pathway, pilot trial included; inhibition, % at 10 µM; actives 0.49% (n = 65,000); purified PMK, PK/LDH-coupled NADH absorbance 340 nm;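 active = top-ranked compounds by inhibition in the single 10 µM screen, taking a fixed number of the strongest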
A340 absorber: compound light absorbance at 340 nm, profiling panel, artefact control, biochemical, MLSMR library, data from PS, PMK, MK assays; 65,000 tested, under 10 active; fold change at 10 µM; compound absorbance at 340 nm, fold over control; AID 708, 2007;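 active = at 10 µM dose, initial 340 nm absorbance at least 2 fold that of control wells; inactive = change under 2 fold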;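 note: initial absorbance extrapolated from kinetic A340 decline of NADH oxidation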
DPM-DC inhibit: S. pneumoniae DPM-DC inhibitors, primary screen, biochemical, PK/LDH-coupled NADH fluorescence. diphosphomevalonate decarboxylase (Streptococcus pneumoniae D39). purified DPM-DC. calls only at 10 µM. actives 0.49% (n = 65,000). AID 556, 2006;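 active = the 320 compounds with the highest percent inhibition in the single-dose primary screen, excluding strongly autofluorescent ones, cut at about 32% in these data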;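 note: kinetic rate of NADH fluorescence loss reporting ADP formed by the decarboxylase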
Autofluor 339: intrinsic fluorescence of library compounds, ex339/em460 – biochemical, MLSMR library, data from DPM-DC assay, artefact control, profiling panel. compound autofluorescence, ex339/em460 nm, NADH buffer; hits give high values; 1 = no-compound wells, NADH background. fluorescence fold increase at 10 µM. actives 5.5% (n = 65,000). AID 709, 2007;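 active = at 10 µM, mean starting fluorescence two-fold or more over control wells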;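 note: signal is the first read of a kinetic run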
NADH enzymes: inhibitors of PK/LDH coupling enzymes, profiling panel, artefact control, biochemical, MLSMR library. coupled PK/LDH NADH assays, four targets. IC50, µM (top dose mostly 10 µM). actives 0.02% (n = 65,000);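 active = single-dose screening hits from any of four coupled enzyme assays that gave an IC50 when retested across doses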;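 note: the DPM-DC format reads NADH fluorescence rather than 340 nm absorbance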
MK inhibit: S. pneumoniae MK inhibitors, primary screen, biochemical, PK/LDH-coupled NADH absorbance; mevalonate kinase [Streptococcus pneumoniae D39]; purified MK, PK/LDH-coupled NADH absorbance 340 nm; inhibition, % at 10 µM; actives 0.48% (n = 65,000);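 active = ranked among the strongest by inhibition in the single 10 µM screen, a fixed top-ranked set picked for dose follow-up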
Hits are given with their value; n = inactive; x = no result shown; + = active, no number; ! = not active in a repeat. In the library only some 6.8% were active in any assay of this set; here they are far more common.

SMILES	Spn PMK inh	A340 absorber	DPM-DC inhibit	Autofluor 339	NADH enzymes	MK inhibit
C=CCOC(=O)N1CCN(c2cccc(C(F)(F)F)c2)CC1	n	n	n	n	n	n
CCOC(=O)c1c(C)oc2ccc(O)c(CN3CCCCC3)c12	n	n	n	n	n	n
Cc1cccn2c(=O)c3cc(C(=O)N4CCN(c5ccccc5)CC4)n(C)c3nc12	n	n	x	5	n	n
CCC(NC(=O)OC(C)(C)C)C(=O)Oc1ccc2c3c(c(=O)oc2c1)CCC3 (stereo not drawn)	n	n	x	3.6	n	n
O/N=C1/CCc2cccc3cccc1c23	n	n	n	n	n	n
CCCc1cc(N2CCCC2)n2nc(C)c(-c3ccccc3)c2n1	n	n	n	2.9	n	n
COc1ccc(Br)cc1CNC(=O)C1CCN(S(=O)(=O)N2CCCC2)CC1	30	n	n	n	n	n
COc1ccc2[nH]c(=O)c(CN(Cc3cccs3)Cc3nnnn3C(C)(C)C)cc2c1	n	n	n	n	n	n
CC(=O)/C=C(\C)Nc1ccc(-c2cnc(-c3ccccc3)o2)cc1	n	n	x	2.2	n	n
COC(=O)c1[nH]c2ccc(C)cc2c1NC(=O)CCN1CCN(Cc2ccc3c(c2)OCO3)CC1	n	n	n	2.3	n	n
CCS(=O)(=O)N1CCC(C(=O)NCCc2ccccc2)CC1	25.0	n	n	n	n	n
COc1c2ccoc2nc2c(OC)c(OCC(O)C(C)(C)O)ccc12 (stereo not drawn)	n	n	x	2.5	n	n
COc1cc(C(=O)O)cc(Br)c1OC1CCCC1	n	n	n	n	n	n
CCCn1c(CCC(=O)O)ccc1-c1ccc(F)cc1	n	n	n	2	n	n
Cc1nn2c(N3CCN(C(=O)c4ccco4)CC3)cc(C(C)(C)C)nc2c1-c1ccccc1	n	n	n	2.6	n	n
O=c1[nH]c2cc3c(cc2cc1CN(CC1CCCO1)S(=O)(=O)c1ccccc1)OCCO3 (stereo not drawn)	n	n	x	3.77	n	n
CC(C)(C)n1nnnc1CN(Cc1ccco1)Cc1cc2cc3c(cc2[nH]c1=O)OCO3	n	n	x	2.5	n	n
[N-]=[N+]=CC(=O)c1ccnc(C(=O)C=[N+]=[N-])c1	n	n	n	n	n	n
COc1ccc(-c2ccc(-c3nnc(-c4cc(OC)ccc4OC)o3)cc2)cc1	n	n	x	3.69	n	n
COc1cccc(/C=N\n2c(C)nnc2C)c1OC	n	n	+	n	n	n
COc1ccc(S(=O)(=O)N(CC(=O)N2CCCC2)Cc2ccccc2)cc1	n	n	n	n	n	n
CCOC(=O)CCc1c(C)c2ccc(OCC(=O)N(CC)CC)c(C)c2oc1=O	n	n	x	3.8	n	n
Cc1cc(N2CCN(c3ccccc3F)CC2)nc2cc(O)ccc12	n	n	n	3.1	n	n
CC(C)OC(=O)c1c2nc3ccccc3nc2n2c1[nH]c(=O)c1ccccc12	n	n	x	2.3	n	n
Cc1cc(N2CCC(C)CC2)n2nc(C)c(-c3ccccc3)c2n1	n	n	n	2.4	n	n
SMILES	Spn PMK inh	A340 absorber	DPM-DC inhibit	Autofluor 339	NADH enzymes	MK inhibit
O=C(Cn1nnc(-c2ccc(Cl)cc2)n1)NCC1CCCCC1	n	n	n	n	n	n
O=C(NCc1ccccc1)N(Cc1cc2cc3c(cc2[nH]c1=O)OCCO3)CC1CCCO1 (stereo not drawn)	n	n	x	3.66	n	n
COCCCn1c2nc3ccccc3nc2c2c(=O)n(-c3ccccc3OC)cnc21	n	n	n	2.38	n	n
Cc1ccc2[nH]c3c(NCc4ccco4)ncnc3c2c1	n	n	x	3.8	n	n
CCOc1ccc2cc(C#N)c(SCC(=O)N3CCC(C)CC3)nc2c1	n	n	n	2.5	n	n
O=C(NC1(C(F)(F)F)C(=O)Nc2c1c(=O)[nH]c(=O)n2Cc1ccco1)C1CC1 (stereo not drawn)	n	n	n	n	n	n
COc1cc(NC(=O)c2cc3ccccc3o2)c(OC)cc1Br	n	n	n	n	n	n
CCC(C)(C)NC(=O)C(c1ccccc1F)N(Cc1ccco1)C(=O)c1csnn1 (stereo not drawn)	38	n	n	n	n	n
CN(C(=O)COC(=O)COc1ccccc1F)C1CCS(=O)(=O)C1 (stereo not drawn)	n	n	n	n	n	n
O=C(Cn1nc(C(F)(F)F)c2c1CCCC2)NCc1ccco1	n	n	n	n	n	n
O=C(CSc1nc2ccccc2[nH]1)NCCCn1ccnc1	n	n	n	n	n	n
Cc1ccc(S(=O)(=O)c2c(N)n(NC(=O)c3ccco3)c3nc4ccccc4nc23)cc1	n	n	x	3.8	n	n
Cc1ccc(OCc2nc(C#N)c(NCCCn3ccnc3)o2)cc1	n	n	n	n	n	n
O=C(NCc1cn2ccccc2n1)c1ccccc1	n	n	n	n	n	52
O=C(Nc1c(-c2ccccc2)nc2ccccn12)c1ccco1	n	n	n	n	n	n
Cc1nnc2sc(-c3ccc(NC(=O)c4ccc(-c5ccc(Br)cc5)o4)cc3)nn12	n	n	x	3.7	n	n
CCCS(=O)(=O)N1CCCC(C(=O)NCC2CCCO2)C1 (stereo not drawn)	n	n	n	n	n	n
Cc1cccn2c(=O)c3cc(C(=O)NCCCN4CCCC4=O)n(C)c3nc12	n	n	x	5	n	n
CCOc1ccc(C2C=C(c3ccc(F)cc3)Nc3ncnn32)cc1 (stereo not drawn)	n	n	x	2.48	n	n
Cc1ccc(C2NC(=O)c3c(sc4c3CCN(C)C4)N2)s1 (stereo not drawn)	n	n	n	2.3	n	n
Cn1c(NCc2ccco2)nc2c1c(=O)n(Cc1ccc(Cl)c(Cl)c1)c(=O)n2C	n	n	n	n	n	n
CC(C)c1nc2sc3c(SCC(=O)NCc4ccco4)ncnc3c2c2c1CCC2	n	n	n	n	n	n
O=C(NCc1ccc2c(c1)OCO2)c1cc2n(n1)C(C(F)(F)F)CC(c1ccc3c(c1)OCO3)N2 (stereo not drawn)	25	n	n	n	n	n
Brc1c(CSc2nc3ccccc3o2)nc2ncccn12	n	n	x	5	n	n
O=C1CCCC2=C1C(c1ccco1)Nc1ccc3ccccc3c12 (stereo not drawn)	n	n	x	2.16	n	n
COC(=O)c1ccccc1NC(=O)CN1C(=O)C2CCCN2c2ncc(Cl)cc21 (stereo not drawn)	n	n	n	2.07	n	n
COc1ccccc1-c1coc2c(CN3CCN(C)CC3)c(O)ccc2c1=O	n	n	x	2.2	n	n
Cc1cccn2c(=O)c3cc(C#N)c(=NC(=O)c4ccncc4)n(CCCOC(C)C)c3nc12	n	n	x	3.62	n	n

Screens: PubChem, SRMLSC
